Experiment in all cases: BK channel mutant inhibitors and activators – cell-based, U2OS BacMam, thallium flux, beta subunits, selectivity assay, profiling panel (AID 1259406);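 note: initial slope of Thallos dye fluorescence rise after thallium is added; log ratio against the mean of 0.3% DMSO vehicle wells on the same plate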
The subject of one test is F380Y. The settings on record: U2OS BacMam BK variants, at 30 µM.
The subject of a further test is F380Y/beta1. Particulars: U2OS BacMam BK variants, at 30 µM.
The subject of another test is F380Y/beta2Delta. Particulars: U2OS BacMam BK variants, at 30 µM.
For a further test, the system named is F380Y/beta4. The settings on record: U2OS BacMam BK variants, at 30 µM.
For test [1], the target named is Calcium-activated potassium channel subunit alpha-1 (Homo sapiens) + Leucine-rich repeat-containing protein 26 (Homo sapiens) (UniProt Q12791+Q2I0M4). Particulars: U2OS BacMam BK variants, F380Y/Slo1WT/gamma1, at 30 µM.
Sequence of Calcium-activated potassium channel subunit alpha-1 (Homo sapiens) + Leucine-rich repeat-containing protein 26 (Homo sapiens) (Q2I0M4 whole entry, looked up, one chain of several): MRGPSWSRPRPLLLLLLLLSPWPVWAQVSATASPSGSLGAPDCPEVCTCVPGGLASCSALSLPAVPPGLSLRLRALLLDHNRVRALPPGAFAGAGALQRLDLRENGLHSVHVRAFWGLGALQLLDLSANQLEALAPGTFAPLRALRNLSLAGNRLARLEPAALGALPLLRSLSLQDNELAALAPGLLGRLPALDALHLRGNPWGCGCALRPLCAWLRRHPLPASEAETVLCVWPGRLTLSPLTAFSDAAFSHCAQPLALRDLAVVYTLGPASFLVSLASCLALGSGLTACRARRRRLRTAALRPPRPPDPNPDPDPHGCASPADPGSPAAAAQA
The next test relates to R275C. The settings on record: U2OS BacMam BK variants, at 30 µM.
Another test has as its system R275C/beta1. Particulars: U2OS BacMam BK variants, at 30 µM.
The next test concerns R275C/beta2Delta. The settings on record: U2OS BacMam BK variants, at 30 µM.
For a further test, the system named is R275C/beta4. Particulars: U2OS BacMam BK variants, at 30 µM.
The test system of a further test is R275C/Slo1WT/beta2. The settings on record: U2OS BacMam BK variants, at 30 µM.

Molecules are shown by their SMILES. Unmarked numbers belong to inactive results. Calls of active or inactive are those of the source.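 Rule for the calls: active = thallium flux through the channel raised or lowered by more than 3 SD from vehicle-only wells, actives on both sides; inactive = the rest.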

In the case of `CCOC(=O)Cn1c(-c2c(Cl)cccc2Cl)noc1=O`, the log fold change Tl+ flux is 0.00248 with F380Y; -0.00728 in the test with F380Y/beta1; -0.0091 in the test with F380Y/beta2Delta; -0.00368 in the test on F380Y/beta4; -0.0669 in test [1]; 0.0179 in the test with R275C. Besides, the log fold change Tl+ flux is -0.00444 in the test on R275C/beta1, 0.0184 in the test with R275C/beta2Delta, -0.018 in the test with R275C/beta4 and 0.00072 in the test on R275C/Slo1WT/beta2.
With `CC(C)(C)NC(=O)NCCO`, the log fold change Tl+ flux in the test with F380Y is 0.0116; in the test on F380Y/beta1, -0.0332; in the test with F380Y/beta2Delta it was 0.0577; with F380Y/beta4 it was -0.013; in test [1] it was -0.0499; with R275C, -0.02. The log fold change Tl+ flux was 0.0132 in the test on R275C/beta1, -0.014 in the test with R275C/beta2Delta, 0.00214 in the test with R275C/beta4 and -0.03 in the test on R275C/Slo1WT/beta2.
With `CCOC(=O)c1ccc(NC(=O)CCC(=O)O)cc1`, the log fold change Tl+ flux in the test with F380Y is -0.0468; with F380Y/beta1, -0.00176; with F380Y/beta2Delta, -0.0505; in the test on F380Y/beta4, 0.0259; in test [1] it was 0.0113; with R275C, -0.00978. The log fold change Tl+ flux in the test with R275C/beta1 was -0.00901; in the test on R275C/beta2Delta it was -0.0108; in the test on R275C/beta4, -0.0046; with R275C/Slo1WT/beta2, 0.0242.
With `Cc1cc2nccc(-c3cccnc3)n2n1`, the log fold change Tl+ flux is -0.0198 in the test on F380Y; -0.0232 in the test on F380Y/beta1; 0.0219 in the test on F380Y/beta2Delta; -0.0149 in the test with F380Y/beta4; -0.0534 in test [1]; 0.00294 in the test with R275C. Also, the log fold change Tl+ flux in the test with R275C/beta1 is -0.00487; in the test on R275C/beta2Delta, -0.00124; in the test on R275C/beta4, 0.00702; in the test on R275C/Slo1WT/beta2, -0.00651.
Consider `O=S(=O)(Nc1cc(Cl)c(-n2cccc2)cc1Oc1ccc(Cl)cc1)c1ccc(Cl)cc1`, for which the log fold change Tl+ flux is 0.0117 in the test on F380Y; -0.0223 with F380Y/beta1; 0.00907 with F380Y/beta2Delta; -0.0612 in the test with F380Y/beta4; -0.0472 in test [1]; 0.0112 with R275C. The log fold change Tl+ flux was -0.0614 with R275C/beta1, -0.0256 in the test on R275C/beta2Delta, 0.0232 with R275C/beta4 and -0.0536 in the test with R275C/Slo1WT/beta2.
On to `COc1ccc(CCNC(=O)c2ccccc2NC(=O)c2ccccc2C)cc1OC`, for which the log fold change Tl+ flux with F380Y is -0.0118; in the test with F380Y/beta1, -0.0452; in the test with F380Y/beta2Delta, -0.0544; in the test on F380Y/beta4, -0.615 (active); in [1], -0.381 (active); in the test with R275C, -1.01 (active). The log fold change Tl+ flux in the test with R275C/beta1 was -0.839 (active); with R275C/beta2Delta, -0.31 (active); with R275C/beta4, -0.582 (active); in the test on R275C/Slo1WT/beta2 it was -0.267 (active).
On to `CCCCCc1c(C)nc(-c2ccccn2)[nH]c1=O`, for which the log fold change Tl+ flux in the test on F380Y was -0.0547; with F380Y/beta1, -0.0236; in the test with F380Y/beta2Delta, -0.0415; with F380Y/beta4, -0.0388; in [1], -0.0142; in the test with R275C, 0.00744. Besides, the log fold change Tl+ flux with R275C/beta1 was 0.00404; in the test on R275C/beta2Delta, 0.0392; with R275C/beta4 it was 0.0188; in the test on R275C/Slo1WT/beta2 it was -0.0181.
In the case of `O=C(c1ccccc1)c1c(Cl)cc(C(F)(F)F)cc1Cl`, the log fold change Tl+ flux is -0.0258 in the test with F380Y; 0.0352 with F380Y/beta1; 0.0614 with F380Y/beta2Delta; 0.0559 in the test with F380Y/beta4; 0.0324 in test [1]; 0.00162 in the test on R275C. In addition, the log fold change Tl+ flux is 0.0087 in the test on R275C/beta1, 0.0434 in the test with R275C/beta2Delta, 0.000317 with R275C/beta4 and 0.0159 in the test on R275C/Slo1WT/beta2.
`CSc1nc(C=Nc2cccc(Cl)c2)c(O)n1Cc1cccc(Cl)c1`: the log fold change Tl+ flux is -0.00291 with F380Y; 0.208 (active) in the test with F380Y/beta1; 0.0623 in the test with F380Y/beta2Delta; -0.0889 in the test on F380Y/beta4; 0.0392 in [1]; -0.03 in the test with R275C. Moreover, the log fold change Tl+ flux in the test with R275C/beta1 was 0.102; in the test on R275C/beta2Delta, 0.137 (active); in the test on R275C/beta4 it was 0.11 (active); in the test on R275C/Slo1WT/beta2, -0.0459.
Consider `CC1=NC2SC=C(c3ccccc3Cl)N2C(=O)C1` (stereo not given), for which the log fold change Tl+ flux with F380Y is -0.0123; in the test with F380Y/beta1, 0.0244; in the test with F380Y/beta2Delta, -0.0252; with F380Y/beta4 it was 0.00331; in test [1], -0.0675; in the test on R275C, -0.0205. The log fold change Tl+ flux is 0.0259 in the test with R275C/beta1, -0.0444 in the test with R275C/beta2Delta, 0.037 in the test with R275C/beta4 and 0.0321 with R275C/Slo1WT/beta2.
As to `Cc1ccc(S(C)(=O)=NC(=O)c2ccc(-c3cc(C(F)(F)F)nn3C)s2)cc1` (stereo not given), the log fold change Tl+ flux in the test on F380Y was -0.000678; in the test with F380Y/beta1 it was 0.0247; in the test with F380Y/beta2Delta it was -0.011; in the test on F380Y/beta4 it was 0.0284; in [1], 0.0389; in the test with R275C it was -0.0362. In addition, the log fold change Tl+ flux in the test on R275C/beta1 was 0.013; in the test on R275C/beta2Delta it was 0.015; with R275C/beta4, 0.00574; in the test with R275C/Slo1WT/beta2 it was 0.0204.
On to `O=C(CCN1CCOCC1)Nc1cc(Cl)cc(Cl)c1`, for which the log fold change Tl+ flux in the test with F380Y was 0.0457; with F380Y/beta1, 0.0335; in the test on F380Y/beta2Delta, 0.00661; in the test on F380Y/beta4, 0.024; in test [1] it was -0.0241; with R275C it was 0.0216. For the same compound, the log fold change Tl+ flux in the test with R275C/beta1 is 0.0618; with R275C/beta2Delta, 0.0272; with R275C/beta4, 0.0419; with R275C/Slo1WT/beta2, -0.0333.
As to `Cc1cc(Sc2nnc(N=CN(C)C)s2)c2ccccc2n1`, the log fold change Tl+ flux is 0.0126 in the test with F380Y; 0.0257 in the test on F380Y/beta1; -0.0453 in the test on F380Y/beta2Delta; -0.0187 with F380Y/beta4; 0.011 in test [1]; 0.0403 in the test with R275C. For the same compound, the log fold change Tl+ flux in the test on R275C/beta1 is 0.0231; in the test on R275C/beta2Delta it was 0.0658; in the test with R275C/beta4 it was 0.0604; in the test on R275C/Slo1WT/beta2, 0.0405.
As for `Cc1cc(NS(=O)(=O)c2ccc(NC(=O)c3nccnc3C(=O)O)cc2)no1`, the log fold change Tl+ flux in the test with F380Y was -0.0365; in the test with F380Y/beta1, 0.00855; in the test on F380Y/beta2Delta it was -0.054; in the test on F380Y/beta4, -0.0573; in test [1] it was -0.136 (active); in the test with R275C it was -0.0122. Also, the log fold change Tl+ flux in the test on R275C/beta1 is 0.022; in the test on R275C/beta2Delta it was -0.0352; in the test on R275C/beta4, 0.0165; with R275C/Slo1WT/beta2, -0.0416.

Source of the values: PubChem BioAssay.
